In PubChem BioAssay (Tox21):
Inconclusive results are not listed. Unmarked numbers belong to inactive results. The source made the active and inactive calls. The call rests on the fitted dose curve.

Target: 5-hydroxytryptamine receptor 2A (Homo sapiens) (UniProt P28223)
Assay: 5-hydroxytryptamine receptor 2A (HTR2A) small molecule agonists, cell-based qHTS assay (AID 1963587); further: nearly all actives have a fitted effect of over 30% in size
Conditions: HTR2A-CHO cells, calcium flux fluorescence, agonist mode; series mostly up to 76.8 µM; activation: at the top concentration
Excerpt: National Center for Advancing Translational Sciences [NCATS]
Division of Preclinical Innovation [DPI]
U.S. Environmental Protection Agency [EPA]
National Institutes of Environmental Health Sciences [NIEHS]
National Toxicology Program [NTP]
U.S. Food and Drug Administration [FDA]
The HTR2A receptor is a subtype of the 5-HT2 receptor that belongs to the serotonin receptor family and is a G protein-coupled receptor (GPCR). The HTR2A-CHO cell line stably expressing human 5-hydroxytryptamine receptor 2A (HTR2A) can be used for screening agonists of interactions between 5-HT2 and its ligands. The HTR2A-CHO calcium flux assay is a homogeneous fluorescence-based assay for detecting the intracellular calcium level using FDSS kinetic plate reader system.
HTR2A-CHO cells were dispensed at 2000 cells/3uL/well in 1536-well black-clear bottom plates using a Multidrop Dispenser. After the assay plates were incubated at a 37 C/5% CO2 incubator for 18 h, 3 uL of Dye Loading Buffer was transferred to the assay plate by a Flying Reagent Dispenser. The assay plates were incubated at 37 C for 1h. For agonist mode, 23 nL of compounds dissolved in DMSO, positive controls or DMSO only was transferred to the assay plate by a pin tool. The fluorescence intensity in the plates was measured using FDSS 7000EX kinetic plate reader for 2 min at 1 sec intervals.
On the % scale 0 is the no-effect control and ±100 the full control effect; potency means the concentration at half of the fitted maximal effect.

5-hydroxytryptamine receptor 2A (Homo sapiens), sequence (P28223 whole entry, looked up): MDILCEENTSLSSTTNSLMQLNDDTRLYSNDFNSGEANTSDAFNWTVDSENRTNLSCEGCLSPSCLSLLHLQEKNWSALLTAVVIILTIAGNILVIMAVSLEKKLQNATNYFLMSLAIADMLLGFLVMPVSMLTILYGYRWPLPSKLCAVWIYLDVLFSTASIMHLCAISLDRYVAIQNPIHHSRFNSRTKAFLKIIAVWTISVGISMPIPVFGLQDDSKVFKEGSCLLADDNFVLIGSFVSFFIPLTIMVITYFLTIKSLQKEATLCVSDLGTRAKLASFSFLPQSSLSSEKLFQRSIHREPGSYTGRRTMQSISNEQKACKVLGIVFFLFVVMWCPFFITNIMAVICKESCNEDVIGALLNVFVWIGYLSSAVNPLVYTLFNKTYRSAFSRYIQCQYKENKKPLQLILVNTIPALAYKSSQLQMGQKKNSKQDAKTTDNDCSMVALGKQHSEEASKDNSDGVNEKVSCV

With `O=C1CCCCCCCCCCCC(=O)OCCO1` the Potency was 5.49 µM (active).
In the case of `O=C1OC2(c3ccccc31)c1ccc(O)c(Br)c1Oc1c2ccc(O)c1Br`, the Potency was 1.55 µM (active).
For `COc1cc(Cc2cnc(N)nc2N)cc(OC)c1OC`, the Potency was “inactive”.
`CC(O)(c1ccc(Cl)cc1)c1ccc(Cl)cc1` was tested, and the Potency was 49 µM (active).
With `C1=CC2C3C=CC(C3)C2C1` (stereo not given) the Potency was 54 µM (active).

First: C1C2OC2C2C1C1CC2C2OC12 (stereo not given)
Second: C[C@]12CC[C@H]3C(=CCc4cc(O)ccc43)[C@@H]1CCC2=O
The “activation” value of the first is higher: 3.19% for the first, -24.2% for the second.

First: O=C(NS(=O)(=O)/C=C/c1cccs1)c1ccc(F)cc1Br
Second: O=C1c2ccccc2C(=O)c2cc(S(=O)(=O)O)ccc21
The “activation” value of the first is lower: -18.3% for the first, -2.78% for the second.

Going from `C=C(C)C(=O)OCCOP(=O)(O)OCCOC(=O)C(=C)C` to `C=C(C)C(=O)OCC`, the “activation” value rises from -5.52% to 1.91%.

Going from `CC(C)(C)OC(=O)c1ccc(O)cc1` to `Cc1ccc(C(=O)O)cc1[N+](=O)[O-]`, the “activation” value falls from 2.27% to -0.419%.

Compared with `CCOC(=O)[C@@H](C)Oc1ccc(Oc2nc3ccc(Cl)cc3o2)cc1`, `CCOC(=O)c1nc(C(Cl)(Cl)Cl)n(-c2ccc(Cl)cc2Cl)n1` is higher in “activation” value: -2.15% for the first, 3.24% for the second.

Going from `CCCCN1C(=O)c2ccccc2C1=O` to `N=C1N=C(N)c2cc3ccccc3cc21`, the “activation” value falls from -6.03% to -26.2%.

First: C=Cc1ccncc1
Second: CC(C)C(=O)OCCc1ccccc1
The “activation” value of the first is lower: -6.47% for the first, -0.419% for the second.

First: CC(C)O.CC(C)O.CCOC(=O)/C=C(\C)O.CCOC(=O)/C=C(\C)O.[Ti]
Second: CCC(=O)Oc1ccc(/C(CC)=C(\CC)c2ccc(OC(=O)CC)cc2)cc1
The “activation” value of the first is lower: -1.32% for the first, 1.21% for the second.

Going from `NC(=O)c1c(Cl)cccc1Cl` to `NNC(=O)OCc1ccccc1`, the “activation” value falls from 2.53% to 0.478%.

Going from `O=[N+]([O-])c1ccc(NCCO)c(OCCO)c1` to `CCOc1ccc2nc(N)sc2c1`, the “activation” value falls from 5.94% to -2.19%.

First: O=S(=O)(O)SSS(=O)(=O)O
Second: O=C(Oc1ccccc1)c1cccc(C(=O)Oc2ccccc2)c1
The “activation” value of the first is higher: 4.63% for the first, -20.1% for the second.

Compared with `CCOC(=O)c1ccccc1C(=C1C=C(Br)C(=O)C(Br)=C1)c1cc(Br)c(O)c(Br)c1`, `COC(=O)C1=C(C)NC(C)=C(C(=O)OCC(C)=O)C1c1ccccc1[N+](=O)[O-]` (stereo not given) is lower in “activation” value: 2.89% [at 35.6 µM] for the first, 2.83% [at 35.6 µM] for the second.

First: O=C(NCC(O)CO)c1c(I)c(C(=O)NCC(O)CO)c(I)c(N(CCO)C(=O)CO)c1I (stereo not given)
Second: COC(=O)C1=C(C)NC(C)=C(C(=O)OCCCN2CCC(c3ccccc3)(c3ccccc3)CC2)C1c1cccc([N+](=O)[O-])c1 (stereo not given)
The “activation” value of the first is higher: 1.82% [at 35.6 µM] for the first, -3.93% [at 35.6 µM] for the second.

Compared with `CCO[C@@H]1O[C@H](C(COCc2ccccc2)OCc2ccccc2)[C@H](OCc2ccccc2)[C@H]1O` (stereo not given in full), `CCc1cccc(N(C)C(N)=Nc2cccc3ccccc23)c1` is lower in “activation” value: 9.75% [at 35.6 µM] for the first, -9.77% [at 35.6 µM] for the second.

Going from `CC/C=C\CCOC(C)OCC` (stereo not given) to `COCCc1ccc(OCC2CO2)cc1` (stereo not given), the “activation” value falls from 0.0501% [at 35.6 µM] to -12.7% [at 35.6 µM].

Compared with `C[C@@H]1C[C@H]2[C@@H]3C[C@H](F)C4=CC(=O)C=C[C@]4(C)[C@@]3(F)[C@@H](O)C[C@]2(C)[C@@]1(O)C(=O)CO`, `COc1cc(C(C)=O)ccc1OCCCN1CCC(c2noc3cc(F)ccc23)CC1` is lower in “activation” value: 1.43% [at 35.6 µM] for the first, -10.8% [at 35.6 µM] for the second.

Going from `NCCCC(N)(C(=O)O)C(F)F` (stereo not given) to `CCOC(=O)[C@@](C)(N)Cc1ccc(O)c(O)c1`, the “activation” value rises from 1.68% [at 35.6 µM] to 2.95% [at 35.6 µM].

`O=C(CCCN1CCN(c2ccc(F)cc2)CC1)NC1c2ccccc2CSc2ccccc21` (stereo not given) was tested, and the “activation” value was -14.1% [at 35.6 µM].
